From PubChem BioAssay (Tox21)
Unmarked numbers belong to inactive results. Inconclusive results are not listed. Entries that show only a call come without a potency. Calls of active or inactive are those of the source. Unless noted, the call rests on the fitted dose curve; in most records, active means well fitted curve in the direction sought with a large enough effect in the repeat runs; inconclusive means weak or mixed curves; inactive means no such curve, though single readings can be large; an effect the other way counts as inactive or inconclusive.

Key:
[1] = A CellTox Green Cytotoxicity Assay to monitor cytotoxicity in HEK293 cells - 32 hour (AID 1224881); further: nearly all actives have a fitted effect of over 40% in size
Method in brief: (§1)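 Each value comes from one timepoint of a single continuous run in which HEK293 cells with CellTox Green were exposed to compound for up to 40 h at 37 C, dye fluorescence rising with cell death.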

[2] = A CellTox Green Cytotoxicity Assay to monitor cytotoxicity in HepG2 cells - 0 hour (AID 1224882); further: nearly all actives have a fitted effect of over 35% in size
Method in brief: (§2)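 Continuous culture of HepG2 cells with a membrane-impermeant DNA dye; rising fluorescence marks dead cells. Compound exposure lasted up to 40 h at 37 C, with reads every 8 h from 0 h.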

[3] = A CellTox Green Cytotoxicity Assay to monitor cytotoxicity in HEK293 cells - 8 hour (AID 1224884); further: nearly all actives have a fitted effect of over 35% in size
Method in brief: as §1

[4] = qHTS RealTime-Glo MT Cell Viability Assay in HepG2 cells - 16 hour (AID 1224885); further: nearly all actives have a fitted effect of over 50% in size
Method in brief: (§3)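 Real-time, nonlytic viability: 600 HepG2 cells/well mixed with NanoLuc enzyme plus prosubstrate; 5 h settle, compound (DMSO) added by pintool; luminescence monitored over 40 h at 37 C.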

[5] = qHTS RealTime-Glo MT Cell Viability Assay in HEK293 cells - 8 hour (AID 1224887); further: top concentration of the series differs between compounds; nearly all actives have a fitted effect of over 50% in size
Method in brief: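 qHTS format; HEK293 cells with NanoLuc/prosubstrate reagent, 37 C/5% CO2 for 5 h pre-dosing; compounds 23 nL in DMSO; luminescence at each time point reflects viable cells.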

[6] = A CellTox Green Cytotoxicity Assay to monitor cytotoxicity in HEK293 cells - 16 hour (AID 1224888); further: nearly all actives have a fitted effect of over 35% in size
Method in brief: as §1

[7] = qHTS RealTime-Glo MT Cell Viability Assay in HepG2 cells - 0 hour (AID 1224889); further: nearly all actives have a fitted effect of over 50% in size
Method in brief: as §3

[8] = A CellTox Green Cytotoxicity Assay to monitor cytotoxicity in HepG2 cells - 8 hour (AID 1224890); further: nearly all actives have a fitted effect of over 45% in size
Method in brief: as §2

[9] = qHTS assay to identify small molecule antagonists of the estrogen receptor alpha (ER-alpha) signaling pathway using the BG1 cell line in the presence of 0.1 nM 17-beta-estradiol - cell viability counter screen (AID 1259241); further: nearly all actives have a fitted effect of over 40% in size
Method in brief: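 Cytotoxicity counter-screen: live-cell protease activity measured by fluorescence (30 min reagent step) in the same wells. Cells were VM7Luc4E2 with endogenous ER-alpha and ERE-driven luciferase, treated 22 hr at 37C alongside 0.1 nM 17beta-estradiol final.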

[10] = qHTS assay to identify small molecule antagonists of the androgen receptor (AR) signaling pathway using the MDA cell line in the presence of 0.5 nM R1881 - cell viability counter screen (AID 1259242); further: nearly all actives have a fitted effect of over 45% in size; further: potency means the concentration at half of the fitted maximal effect
Method in brief: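 Fluorescence from CellTiter-Fluor, which reports protease activity of live cells, was read 30 min after reagent addition to MDA-kb2 cells that had been incubated 16 hr with compound and 0.5 nM R1881.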

[11] = target: Estrogen receptor (Homo sapiens) (UniProt P03372); assay: qHTS assay to identify small molecule antagonists of the estrogen receptor alpha (ER-alpha) signaling pathway using the BG1 cell line in the presence of 0.1 nM 17-beta-estradiol (AID 1259244); further: nearly all actives have a fitted effect of over 50% in size; further: potency means the concentration at half of the fitted maximal effect
Sequence of Estrogen receptor (Homo sapiens) (P03372 whole entry, looked up): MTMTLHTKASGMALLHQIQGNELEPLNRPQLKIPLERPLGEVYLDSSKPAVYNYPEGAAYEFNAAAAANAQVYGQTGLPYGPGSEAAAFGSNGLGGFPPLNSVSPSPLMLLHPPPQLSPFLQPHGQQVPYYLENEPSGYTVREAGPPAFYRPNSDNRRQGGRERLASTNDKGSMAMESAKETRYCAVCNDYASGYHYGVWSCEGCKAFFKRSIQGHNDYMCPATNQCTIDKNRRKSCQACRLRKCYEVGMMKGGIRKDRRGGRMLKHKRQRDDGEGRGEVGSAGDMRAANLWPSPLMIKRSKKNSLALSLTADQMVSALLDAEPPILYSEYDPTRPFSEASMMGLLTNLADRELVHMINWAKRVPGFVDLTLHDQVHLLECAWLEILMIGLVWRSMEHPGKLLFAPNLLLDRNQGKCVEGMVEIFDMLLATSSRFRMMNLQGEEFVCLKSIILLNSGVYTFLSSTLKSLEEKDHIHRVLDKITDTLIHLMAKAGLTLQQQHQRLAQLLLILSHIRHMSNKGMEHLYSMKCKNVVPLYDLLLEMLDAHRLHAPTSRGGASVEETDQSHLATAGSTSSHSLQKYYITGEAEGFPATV
Method in brief: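 Quantitative high-throughput screen in VM7Luc4E2 cells: compound plus 0.1 nM E2 (final), 22 h, 37C, 5% CO2; ONE-Glo added, 30 min room temperature, luminescence measured.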

[12] = qHTS assay to identify small molecule HDAC inhibitors (AID 1259364); further: top concentration of the series differs between compounds; nearly all actives have a fitted effect of over 45% in size
Method in brief: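 Endogenous HDAC class I/II activity was measured in wild-type HCT-116 cells by HDAC-Glo luminescence after 2 h compound treatment.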

[13] = qHTS assay to identify small molecule HDAC inhibitors - cell viability counter screen (AID 1259365)
Method in brief: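 CellTiter-Glo luminescence (30 min, room temperature) reported viability after a 2 h compound exposure at 37 C. Cells: wild-type HCT-116, 1,500 per well, seeded the night before.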

[14] = qHTS assay to identify small molecule agonists of the sonic hedgehog signaling (Shh) pathway - cell viability counter screen (AID 1259366); further: nearly all actives have a fitted effect of over 50% in size; further: potency means the concentration at half of the fitted maximal effect
Method in brief: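 Cytotoxicity counter screen: CellTiter-Fluor reagent added after 23 h compound exposure, then 1 h at 37C and fluorescence read. Cells were 3T3 Gli1-Luc, seeded 2,000 per well and dosed 4 h post-plating.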

[15] = qHTS assay to identify small molecule antagonists of the sonic hedgehog signaling (Shh) pathway - cell viability counter screen (AID 1259367); further: nearly all actives have a fitted effect of over 55% in size; further: potency means the concentration at half of the fitted maximal effect
Method in brief: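 NIH/3T3-derived Gli1-Luc reporter cells, 2,000/well, plated 4 hr before compound addition, then stimulated with conditioned medium for 24 hr at 37C. Viability measured in the same wells by CellTiter-Fluor fluorescence, reagent added at 23 hr for 1 hr.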

[16] = qHTS assay to identify small molecule agonists of the sonic hedgehog signaling (Shh) pathway (AID 1259368; calls by dose curve;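 further: NIH/3T3-derived 3T3Gli1-Luc cells carrying a stable Gli1-driven firefly luciferase reporter; series mostly up to about 92 µM; nearly all actives have a fitted effect of over 15% in size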)
Method in brief: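 Luminescent signal was taken as a measure of Gli1-controlled luciferase expression in stably transfected NIH/3T3-derived cells that had been treated for 24 hr with compounds delivered in DMSO.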

[17] = A CellTox Green Cytotoxicity Assay to monitor cytotoxicity in HepG2 cells - 32 hour (AID 1224883); further: nearly all actives have a fitted effect of over 50% in size; further: potency means the concentration at half of the fitted maximal effect
Method in brief: as §2

[18] = qHTS RealTime-Glo MT Cell Viability Assay in HEK293 cells - 24 hour (AID 1224886); further: nearly all actives have a fitted effect of over 50% in size; further: potency means the concentration at half of the fitted maximal effect
Method in brief: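 Cells + reagent dispensed (600 cells/well, HEK293) → 5 h at 37 C/5% CO2 → 23 nL compound in DMSO pinned → 40 h at 37 C → luminescence read at 0, 8, 16, 24, 32, 40 h.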

[19] = qHTS assay to identify small molecule phospholipidosis (PLD) inducers (AID 1259344; active means well fitted curve in the direction sought with a large enough effect; an effect the other way counts as inactive or inconclusive)
Method in brief: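 HepG2 cells, 900/well, treated with compound plus LipidTOX Red for 24 h at 37 C; amiodarone positive and DMSO negative controls. Fixed with paraformaldehyde/Hoechst, then high-content imaging scored LipidTOX pit count and integrated intensity per well and per cell.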

[20] = target: Androgen receptor (Homo sapiens) (UniProt P10275); assay: qHTS assay to identify small molecule antagonists of the androgen receptor (AR) signaling pathway using the MDA cell line in the presence of 0.5 nM R1881 (AID 1259243); further: nearly all actives have a fitted effect of over 50% in size; further: potency means the concentration at half of the fitted maximal effect
Sequence of Androgen receptor (Homo sapiens) (P10275 whole entry, looked up): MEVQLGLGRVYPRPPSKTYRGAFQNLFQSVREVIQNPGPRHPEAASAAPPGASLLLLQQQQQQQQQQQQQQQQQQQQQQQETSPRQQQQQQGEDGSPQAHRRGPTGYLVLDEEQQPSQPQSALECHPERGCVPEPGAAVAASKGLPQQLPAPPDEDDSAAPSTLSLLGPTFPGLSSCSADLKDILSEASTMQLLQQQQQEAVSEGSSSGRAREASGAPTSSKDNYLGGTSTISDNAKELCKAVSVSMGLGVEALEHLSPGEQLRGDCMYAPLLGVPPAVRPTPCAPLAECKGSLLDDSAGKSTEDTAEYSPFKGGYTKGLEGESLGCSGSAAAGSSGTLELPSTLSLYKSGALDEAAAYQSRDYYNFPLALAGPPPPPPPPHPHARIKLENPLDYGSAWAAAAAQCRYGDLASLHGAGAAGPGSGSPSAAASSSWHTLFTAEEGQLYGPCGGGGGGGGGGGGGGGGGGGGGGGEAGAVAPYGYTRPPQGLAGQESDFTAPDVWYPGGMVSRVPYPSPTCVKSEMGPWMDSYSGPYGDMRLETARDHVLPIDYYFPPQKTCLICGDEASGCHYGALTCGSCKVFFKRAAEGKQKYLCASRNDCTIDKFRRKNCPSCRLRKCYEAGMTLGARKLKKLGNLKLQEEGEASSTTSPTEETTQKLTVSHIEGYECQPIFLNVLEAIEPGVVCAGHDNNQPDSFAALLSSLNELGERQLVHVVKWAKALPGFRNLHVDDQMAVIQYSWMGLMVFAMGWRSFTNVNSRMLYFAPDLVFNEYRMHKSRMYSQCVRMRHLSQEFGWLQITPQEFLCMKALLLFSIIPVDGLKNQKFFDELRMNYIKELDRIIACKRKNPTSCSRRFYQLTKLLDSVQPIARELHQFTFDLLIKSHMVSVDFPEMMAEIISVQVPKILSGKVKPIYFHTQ
Method in brief: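 Inhibition of R1881 (0.5 nM final) induced reporter signal was measured in human MDA-kb2 cells; note the MMTV promoter also responds to GR. Exposure lasted 16 hr at 37C.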

| SMILES | Potency [1] | Potency [2] | Potency [3] | Potency [4] | Potency [5] | Potency [6] | Potency [7] | Potency [8] | Potency [9] | Potency [10] | Potency [11] | Potency [12] | outcome [13] | Potency [14] | Potency [15] | outcome [16] | Potency [17] | Potency [18] | Potency [19] | Potency [20] |
| --- | --- | --- | --- | --- | --- | --- | --- | --- | --- | --- | --- | --- | --- | --- | --- | --- | --- | --- | --- | --- |
| CCCCC(CC)COCCCN (configuration not stated) | inactive | inactive | inactive | inactive | inactive | inactive | inactive | inactive | inactive | inactive | inactive | inactive | inactive | inactive | inactive | inactive |  |  |  |  |
| Nc1cnn([C@@H]2O[C@H](CO)[C@@H](O)[C@H]2O)c(=O)n1 |  | inactive | inactive | inactive | inactive | inactive | inactive | inactive | inactive | inactive | inactive | inactive | inactive | inactive | inactive | inactive | inactive | inactive |  |  |
| CNCC[C@@H](Oc1ccccc1C)c1ccccc1 | inactive |  | inactive | inactive |  |  |  | inactive |  | inactive | inactive | inactive |  | inactive | inactive | inactive |  | inactive | inactive |  |
| CC(C)(C)c1ccc(S)cc1 |  | inactive | inactive | inactive | inactive | inactive | inactive | inactive | inactive |  | inactive | inactive |  | inactive | inactive | inactive | inactive | inactive |  |  |
| CC1=CCC(C(C)C)C=C1 (configuration not stated) |  | inactive | inactive | inactive | inactive | inactive | inactive | inactive |  | inactive | inactive | inactive | inactive | inactive |  | inactive | inactive | inactive |  |  |
| CC(C)(C)c1cc(O)c(C(C)(C)C)cc1O |  | inactive | inactive |  |  | inactive | inactive | inactive |  | 54.5 µM (active) | 43.3 µM (active) | inactive | inactive | 61.1 µM (active) |  | inactive | inactive | 21.9 µM (active) |  | 19.3 µM (active) |
| CC(=O)c1c(C)c([N+](=O)[O-])c(C(C)(C)C)c([N+](=O)[O-])c1C |  | inactive | inactive | inactive | inactive | inactive | inactive | inactive | inactive | inactive |  | inactive | inactive | inactive | inactive | inactive |  | inactive |  |  |
| CC(C)c1ccccc1C(C)C |  | inactive | inactive |  | inactive | inactive | inactive | inactive | inactive | inactive |  | inactive | inactive | inactive | inactive | inactive | inactive | inactive |  |  |
| ClC(Cl)(Cl)c1ccc(C(Cl)(Cl)Cl)cc1 |  | inactive | inactive | inactive |  | inactive | inactive | inactive |  |  | inactive | inactive | inactive | inactive | inactive | inactive | inactive | inactive |  |  |
| O=C1c2cccc(O)c2C(=O)c2c(O)cc(CO)cc21 |  | inactive | inactive |  |  | inactive | inactive | inactive | inactive |  | inactive | inactive | inactive | inactive | inactive | inactive | inactive |  |  |  |
| CC(=O)/C=C/C1C(C)=CCCC1(C)C (configuration not stated) |  | inactive | inactive |  | inactive | inactive | inactive | inactive | inactive |  | inactive | inactive | inactive | inactive |  | inactive | inactive | inactive |  |  |
| C=CC(C)(CCC=C(C)C)OC(=O)c1ccccc1 (configuration not stated) |  | inactive |  | inactive | inactive |  | inactive | inactive | inactive | inactive |  | inactive | inactive | inactive | inactive | inactive | inactive | inactive |  |  |
| CCN(CC)CCOc1ccc2c(c1)C(=O)c1cc(OCCN(CC)CC)ccc1-2 |  | inactive | inactive | inactive | inactive | inactive | inactive | inactive | inactive |  |  | inactive | inactive | inactive | inactive | inactive |  | 10.7 µM (active) |  |  |
| O=C(O)c1cn(C2CC2)c2cc(Cl)c(F)cc2c1=O |  | inactive |  | inactive |  |  | inactive | inactive | inactive |  | inactive | inactive | inactive | inactive | inactive | inactive | inactive |  |  | inactive |
| CC(C)c1ccc2c(C(C)C)cc(C(C)C)c(S(=O)(=O)O)c2c1 |  | inactive | inactive | inactive | inactive | inactive | inactive | inactive | inactive |  | inactive | inactive | inactive | inactive | inactive | inactive |  | inactive |  | inactive |
| N#CCc1cccc(C(F)(F)F)c1 |  | inactive | inactive | inactive | inactive | inactive | inactive | inactive | inactive | inactive | inactive | inactive | inactive | inactive |  | inactive |  | inactive |  |  |
| COCCCCCCCCOCCC[Si](C)(O[Si](C)(C)C)O[Si](C)(C)C |  | inactive | inactive |  | inactive |  | inactive | inactive |  |  | 17.2 µM (active) | inactive | inactive | inactive |  | inactive | 21.9 µM (active) | 2.45 µM (active) |  |  |
| Cc1cccc(C(C)(C)C)c1O |  | inactive | inactive | inactive | inactive | inactive | inactive |  | inactive | inactive | inactive | inactive |  | inactive | inactive | inactive |  | inactive |  |  |
| CCOC(=O)[C@H](CCc1ccccc1)N[C@H]1CCc2ccccc2N(CC(=O)O)C1=O |  | inactive | inactive |  |  |  |  |  | inactive |  |  | inactive | inactive | inactive |  | inactive | 26.8 µM (active) |  |  |  |
| C=CC(=O)OCC(C)OCC(C)OCC(C)OC(=O)C=C (configuration not stated) |  | inactive | inactive |  | inactive | inactive | inactive | inactive |  | inactive | inactive | inactive | inactive | 24.3 µM (active) | 48.6 µM (active) | inactive | 54.9 µM (active) | 43.6 µM (active) |  |  |
| CCCCCc1ccc(N)cc1 |  | inactive | inactive |  |  | inactive | inactive |  |  |  | inactive | inactive | inactive | inactive | inactive | inactive | 49 µM (active) | inactive |  |  |
| CC(C)(C)c1ccc(OCC2CO2)cc1 (configuration not stated) |  | inactive | inactive | inactive | inactive |  | inactive | inactive | inactive | inactive | inactive | inactive | inactive | inactive |  | inactive |  | inactive |  |  |
| CCCOc1ccc2nc(NC(=O)OC)[nH]c2c1 |  | inactive | inactive | inactive | inactive | inactive | inactive | inactive | inactive | inactive | inactive |  | inactive | inactive |  | inactive |  |  | inactive | inactive |
